Laboratory results: PubChem BioAssay AID2685 (National Center for Advancing Translational Sciences (NCATS), 2010)
About 2,100 (0.66%) of roughly 320,000 compounds were called active. Not shown: some 53% with an inconclusive outcome. Calls follow the shape of the dose curve; as a rule, active = well fitted inhibition curve with a large enough effect in the signal ratio, with a control signal flat (not every such curve was filed as active); inconclusive = small, poorly fitted or top-dose-only effect, or effect the other way, or a change in a side signal; inactive = flat fitted curve, though single readings scatter; the % refers to the signal ratio. For the sample, actives were picked, then their nearest neighbours and some compounds at random.
Potency is read from the fitted curve at half-maximal effect.

Test: qHTS Assay for Lipid Storage Modulators in Drosophila S3 Cells;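 as to cell number change: cells counted by Cell Tracker Red CMTPX staining in the red channel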; as to lipid storage change, negative = inhibition: % is scaled to controls: 0 for no effect and ±100 for the full control effect
Settings: BODIPY lipid droplet fluorescence, 18-24 h, cells fed with added oleic acid; cell number change: measured here: cell count max response; series mostly up to 46.1 µM; lipid storage change, negative = inhibition: at the top concentration
Procedure, shortened: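 Laser-scanning cytometry quantifies lipid droplet accumulation (500–530 nm total intensity; droplet/cell object ratio) in oleic acid-fed (400 uM added) Drosophila S3 cells treated with a concentration series. 20 uM Triacsin C defined 100% inhibition.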
With `CS(=O)(=O)c1ccc(C(=O)NC2CCCCC2)cc1` the “lipid storage change, negative = inhibition” value was 19.9% (inactive) and the cell number change was 6.12%. For `COc1ccc(S(=O)(=O)N2CCN(CC(=O)NCCc3cccs3)CC2)cc1`, the “lipid storage change, negative = inhibition” value was 1.97% (inactive) and the cell number change was -24.5%. For `CCOc1ccc(Cn2nnc(C(=O)NCCc3ccccc3)c2N)cc1`, the “lipid storage change, negative = inhibition” value was -7.29% (inactive) and the cell number change was -4.24%. In the case of `CCc1cccc(NC(=O)CCCN2C(=O)C(c3ccccc3)Oc3cccnc32)c1` (stereo unspecified), the Potency is reported as 20.6 µM (active) and the cell number change is reported as 12%. With `COc1ccc(Cl)cc1NC(=O)Nc1ccccc1C(N)=O` the “outcome” value was “inactive” and the cell number change was 14.7%. With `O=C(Nc1cccc(F)c1)c1c(F)c(F)c(F)c(F)c1F` the “outcome” value was “inactive”. For `COc1ccc(NC(=O)N2CCCC(C(=O)NC(C)C)C2)cc1` (stereo unspecified), the “lipid storage change, negative = inhibition” value was 11.9% (inactive) and the cell number change was 10.2%. In the case of `COc1ccccc1NC(=O)Cc1cccc2ccccc12`, the “lipid storage change, negative = inhibition” value is reported as -19.7% (inactive) and the cell number change is reported as -14.6%. With `CCCn1c(-c2ccc(OC)cc2)nc2c(=O)n(C)c(=O)[nH]c21` the Potency was 29.1 µM (active) and the cell number change was 11.6%. In the case of `O=C(Nc1ccccc1[N+](=O)[O-])C1(c2ccccc2)CCOCC1`, the “lipid storage change, negative = inhibition” value is reported as 13.6% (inactive) and the cell number change is reported as -9.86%. For `CC(C)(C)c1ccc(/C=C/C(=O)N2CCOCC2)cc1`, the “outcome” value was “inactive” and the cell number change was -2.69%. For `C=C(C)Cn1c(SCC(=O)O)nnc1-c1ccc(C(C)(C)C)cc1`, the Potency was 29.1 µM (active) and the cell number change was -3.69%. With `COC(=O)[C@H](CCSC)NC(=O)Nc1ccc(C(C)=O)cc1` the “lipid storage change, negative = inhibition” value was -13.7% (inactive) and the cell number change was 0.814%. In the case of `CCOC(=O)CSc1nc(=O)n2ccccc2n1`, the “lipid storage change, negative = inhibition” value is reported as -14.6% (inactive) and the cell number change is reported as -9.97%. In the case of `Cc1ccc(-n2ncc(C(=O)O)c2C2CCN(C(=O)OC(C)(C)C)CC2)cc1`, the “lipid storage change, negative = inhibition” value is reported as 1.24% (inactive) and the cell number change is reported as -23.6%. With `O=C(NCC1COc2ccccc2O1)c1cccc(S(=O)(=O)N2CCOCC2)c1` (stereo unspecified) the “lipid storage change, negative = inhibition” value was -2.13% (inactive) and the cell number change was -18%. For `O=C1CCC(C(=O)NCc2ccccc2)N1` (stereo unspecified), the “lipid storage change, negative = inhibition” value was -8.49% (inactive) and the cell number change was 7.41%. With `CC(C)(C)c1ccc(C2(C)NC(=O)N(CC(=O)NCc3cccs3)C2=O)cc1` (stereo unspecified) the Potency was 5.17 µM (active) and the cell number change was 3.77%. In the case of `S=c1[nH]nc(CN2CCCCC2)n1Cc1ccccc1`, the “lipid storage change, negative = inhibition” value is reported as 17.3% (inactive) and the cell number change is reported as -2.92%. For `O=C(CSc1nncs1)Nc1ccc(Cl)cn1`, the “lipid storage change, negative = inhibition” value was -2.98% (inactive) and the cell number change was -5.79%. With `CC(C)CC(=O)Nc1cccc(-c2nc3ncccc3o2)c1` the “lipid storage change, negative = inhibition” value was 8.93% (inactive) and the cell number change was -6.34%. For `Cc1ccsc1CNC12CC3CC(CC(C3)C1)C2`, the “lipid storage change, negative = inhibition” value was 9.59% (inactive) and the cell number change was 10.4%. With `CCCC(=O)Nc1ccc(Cl)c(NC(=O)c2ccc([N+](=O)[O-])cc2Cl)c1` the “outcome” value was “inactive” and the cell number change was 3.62%. With `COc1ccc(OC)c(S(=O)(=O)NC2CC2)c1` the “lipid storage change, negative = inhibition” value was -1.21% (inactive) and the cell number change was -2.27%. For `CCc1ccc(NC(=O)CSc2nc(=O)n(CCCN3CCOCC3)c3c2CCCC3)cc1`, the Potency was 14.6 µM (active) and the cell number change was -8.01%. In the case of `CCOc1cc(C(=O)OCC(=O)N(C)c2ccccc2)cc(OCC)c1OCC`, the “outcome” value is reported as “inactive” and the cell number change is reported as 9.01%. In the case of `COc1ccc([C@H]2CC(=O)C=C(c3ccc(OC)c(F)c3)C2)cc1`, the Potency is reported as 0.731 µM (active) and the cell number change is reported as 1.81%. For `CCCC1(C(=O)OCC)NC(c2ccc(O)cc2)C2C(=O)N(c3ccc4c(c3)OCCO4)C(=O)C21` (stereo unspecified), the Potency was 18.4 µM (active). With `CCOc1ccc(S(=O)(=O)N/N=C(\C)C2CCCCC2)cc1` the Potency was 20.6 µM (active) and the cell number change was -18.4%. For `CCCSC1=N/C(=C\c2ccc([N+](=O)[O-])o2)C(=O)S1`, the “lipid storage change, negative = inhibition” value was 17.3% (inactive) and the cell number change was 18.4%. For `COc1ccc(CN2C(=O)c3cccnc3C2=O)cc1S(=O)(=O)N(C)c1ccc(C)cc1`, the “outcome” value was “inactive” and the cell number change was 8.02%. For `Cc1cccc(NC(=O)c2ccc([N+](=O)[O-])o2)c1`, the Potency was 13 µM (active) and the cell number change was 3.29%. With `COc1cc(NC(=O)c2ccc([N+](=O)[O-])cc2)c(OC)cc1NC(=O)CC(C)C` the “lipid storage change, negative = inhibition” value was -0.885% (inactive) and the cell number change was 14.3%. In the case of `Cc1nn2c(=O)cc(COC(=O)c3ccc(NC(=O)C(C)(C)C)cc3)nc2s1`, the Potency is reported as 3.66 µM (active) and the cell number change is reported as 7.59%. With `O=C1[C@H](O)[C@@H](O)C(=O)N1Cc1ccccc1` the “outcome” value was “inactive” and the cell number change was 24.4%. For `CC(=O)N1CCC(N2CCN(c3ccccc3F)CC2)CC1`, the “lipid storage change, negative = inhibition” value was -6.18% (inactive) and the cell number change was -0.227%. For `COC(=O)COc1ccc(S(=O)(=O)N2CCCCCC2)cc1`, the “lipid storage change, negative = inhibition” value was 9.35% (inactive) and the cell number change was 19.9%. In the case of `CN(C(=O)COC(=O)c1ccc2c(c1)NC(=O)CS2)C1CCS(=O)(=O)C1` (stereo unspecified), the “lipid storage change, negative = inhibition” value is reported as 7.52% (inactive) and the cell number change is reported as 4.6%. With `CCC1=C(OC(=O)N(CC)CC)N2C(=O)OC(=NCc3ccccc3)[C@]2(C)[C@H]2C1=CC[C@H]1C(=O)N(c3ccccc3)C(=O)[C@H]12` the “outcome” value was “inactive” and the cell number change was 11.7%. In the case of `CCOc1cccc(OCCn2cnc3ccccc3c2=O)c1`, the “lipid storage change, negative = inhibition” value is reported as 5.79% (inactive) and the cell number change is reported as 10.8%. With `Nc1c(-c2ccccc2)sc2ccc3ccccc3[n+]12` the Potency was 1.3 µM (active) and the cell number change was 7.96%. For `C=CCn1c(O)c(C=Nc2ccccc2)sc1=S`, the “lipid storage change, negative = inhibition” value was 12.5% (inactive) and the cell number change was 8.83%. In the case of `Cc1ccc(S(=O)(=O)CCSc2ccc(C(F)(F)F)cn2)cc1`, the “lipid storage change, negative = inhibition” value is reported as 6.53% (inactive) and the cell number change is reported as 21.4%. In the case of `COC(=O)c1ccncc1C(=O)Nc1ccc(Oc2ncc(C(F)(F)F)cc2Cl)cc1`, the “lipid storage change, negative = inhibition” value is reported as -11.6% (inactive) and the cell number change is reported as -10.1%.
